# Only some compounds are listed: those with a hit (about 8.7% of all), similar ones and a draw of the others.
# BAZ2B block = qHTS Assay for Inhibitors of BAZ2B. Bromodomain adjacent to zinc finger domain protein 2B (Homo sapiens), Q9UIF8. hit rate 4.4% among 360,000. AlphaScreen BAZ2B-H3K14Ac peptide displacement. Potency, µM (doses to about 114 µM), usual class: inhibitors; note: nearly all actives have a fitted effect of over 60% in size
#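 Complex of BAZ2B and biotin-H3K14Ac (50 nM apiece) forms over 30 min at RT, then faces library compounds up to 110 uM for another 30 min; AlphaScreen beads added, 20 min dark incubation, luminescence read.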
# HP1b binding inh = HTS for Inhibitors of HP1-beta Chromodomain Interactions with Methylated Histone Tails | Chromobox protein homolog 1 (Homo sapiens), P83916 | AlphaScreen HP1-beta / biotin-H3K9me3 peptide binding | Potency, µM (titrated, usually from 114 µM), usual class: inhibitors | hit rate 0.56% among 390,000 | AID 540317, 2011; note: nearly all actives have a fitted effect of over 70% in size
# Target sequence (P83916 whole entry, looked up): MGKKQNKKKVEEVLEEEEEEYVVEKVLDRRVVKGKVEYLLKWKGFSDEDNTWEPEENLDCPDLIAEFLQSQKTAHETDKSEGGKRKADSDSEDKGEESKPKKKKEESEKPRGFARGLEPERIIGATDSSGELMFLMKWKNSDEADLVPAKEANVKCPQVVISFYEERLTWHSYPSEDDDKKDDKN
#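 AlphaScreen: HP1-beta (50 nM) preformed 30 min with biotin-H3(1-18)K9me3 peptide (50 nM) in PBS pH 7.4, 0.01% Tween-20. Compound added for 30 min at RT, then streptavidin donor/nickel chelate acceptor beads (10 ug/mL) for 30 min.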
# G9a inh = qHTS Assay for Inhibitors of Histone Lysine Methyltransferase G9a; Potency, µM (top dose mostly 102 µM), most hits filed as inhibitors; Histone-lysine N-methyltransferase EHMT2 (Homo sapiens), Q96KQ7; G9a H3K9 monomethylation, AlphaScreen, 2 h; hit rate 8.8% among 350,000; note: nearly all actives have a fitted effect of over 75% in size
# Target sequence (Q96KQ7 913-1193 limits assumed): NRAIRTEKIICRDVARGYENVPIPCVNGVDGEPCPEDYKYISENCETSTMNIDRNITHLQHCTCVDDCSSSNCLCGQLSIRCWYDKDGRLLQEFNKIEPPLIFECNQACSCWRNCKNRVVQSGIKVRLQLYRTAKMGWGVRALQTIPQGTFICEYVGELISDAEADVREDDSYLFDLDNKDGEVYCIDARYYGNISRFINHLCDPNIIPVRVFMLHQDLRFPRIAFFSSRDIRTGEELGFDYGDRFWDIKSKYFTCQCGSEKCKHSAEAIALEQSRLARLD
#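 Readings reflect AlphaScreen signal from monomethyl-H3K9 antibody detection. HMT at 20 nM; substrate b-H3K9 500 nM; cofactor SAM 20 uM; 2 h RT reaction; compounds tested as titrations in qHTS with 15 min preincubation.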
# JMJD2A Tudor inh = qHTS Assay for Inhibitors of JMJD2A-Tudor Domain. AID 504339, 2011. AlphaScreen JMJD2A-Tudor / H3K4me3 peptide binding. Potency, µM (titrated, usually from 114 µM), usual class: inhibitors. hit rate 4.4% among 390,000; note: nearly all actives have a fitted effect of over 50% in size
# 12-LOX inh = Primary qHTS assay for inhibitors of human arachidonate 12S-lipoxygenase (ALOX12): Round 2 | Potency, µM (top dose mostly 108 µM), usual class: inhibitors | Polyunsaturated fatty acid lipoxygenase ALOX12 (Homo sapiens), P18054 | AID 1671190, 2021 | purified 12hLO, xylenol orange hydroperoxide absorbance | hit rate 1.1% among 580,000
#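 Hydroperoxide product was detected by ferrous iron/xylenol orange as the 573 to 405 nm absorbance ratio. Arachidonic acid at 40 uM (final) was turned over for 30 min at room temperature by 150 nM human 12hLO, pH 7.0 Hepes buffer, after 15 min compound preincubation.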
# Sfp PPTase inh = qHTS Assay for Inhibitors of Bacillus subtilis Sfp phosphopantetheinyl transferase (PPTase). Biochemical Sfp PPTase activity, qHTS. Potency, µM, actives largely listed as inhibitors. hit rate 3.5% among 310,000;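 note: the enzyme is Sfp with the accession as filed and its product quenches rhodamine fluorescence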
#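 Fluorescence-quenching assay: 15 nM Sfp-PPTase preincubated 15 min at room temperature with compound, then 5 uM rhodamine-CoA and 12.5 uM BHQ-2-labelled YbbR peptide added. Fluorescence (ex 525/em 598 nm) read at start and after 30 min; difference gives rate.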
# Numbers stand for hits; i = inactive; ? = inconclusive; nt = no result given; ! = not confirmed by another sample; [ ] = another dose, or the depositor's remark. Calls come from the whole dose curve; as a rule, active = well fitted curve in the direction sought with a large enough effect; inconclusive = small, poorly fitted or top-dose-only effect, or another doubt; inactive = no such curve, though single readings can be large; an effect the other way counts as inactive or inconclusive.
SMILES,BAZ2B block,HP1b binding inh,G9a inh,JMJD2A Tudor inh,12-LOX inh,Sfp PPTase inh
Cc1cc(C)cc(NC(=O)N2CCC(OC3CCN(S(C)(=O)=O)CC3)CC2)c1,nt,nt,nt,nt,i,nt
COc1ccccc1Nc1nc(NCC(C)C)nc(N)c1[N+](=O)[O-],?,i,?,?,i,i
C/[N+]([O-])=C\CC(=O)c1ccc(-c2ccccc2)cc1,i,i,14µM,32µM,i,i
COc1ccc(CC(=O)Nc2ccc(OC)c(NC(=O)c3ccco3)c2)cc1,i,i,50µM,i,i,i
COc1cc2c(cc1OC)-c1nnnn1C(C)(C)C2,i,i,i,i,i,i
CNC(=S)NNc1nc(C)cc(C)n1,i,79.4µM,1.26µM,?,?,2.51µM
Clc1ccc2nc(-c3ccccn3)c(Nc3ccc4c(c3)OCO4)n2c1,2.8µM,?,i,2.2µM,i,i
Cc1cc(NCc2ccccn2)ccc1Br,50µM,i,25µM,8.9µM,?,i
COc1ccc(/C=C2/CC/C(=C\c3ccc(OC)c(OC)c3OC)C2=O)c(OC)c1OC,?,i,7.9µM,?,i,i
Cc1ccc(CNC(=O)c2ccc(CSCc3ccc(C)cc3)o2)cc1,i,i,i,32µM,11µM!,nt
Cc1csc2c(=O)sc(NC(=O)c3cccs3)nc12,50µM,i,?,i,i,i
COc1ccc(CNC(=O)c2sc(NCCc3ccccc3)nc2C)cc1,nt,nt,nt,nt,i,nt
CC(=O)Nc1ccc(-c2ccc(=O)n3c2[C@@H]2C[C@@H](CN(C(=O)COc4ccccc4)C2)C3)cc1,nt,nt,nt,nt,i,nt
CN1c2cc(C(=O)NCc3cccs3)ccc2C(=O)N2CCCCC21 (stereo unspecified),nt,nt,nt,nt,i,nt
CC(=O)Nc1ccc(NC(=O)Cn2cccc2-c2nc(-c3ccccc3)no2)cc1,nt,nt,nt,nt,i,nt
COCCc1nncn1C1CCN(S(=O)(=O)c2ccccc2C(F)(F)F)CC1,nt,nt,nt,nt,i,nt
CNC(=O)c1cnn2c1CN([S+](=O)([O-])c1cccc(C(F)(F)F)c1)CC2,nt,nt,nt,nt,i[6.33 µM],nt
COC(=O)C1=C(C)NC(=O)NC1c1ccc(-c2ccccc2Cl)o1 (stereo unspecified),i,i,?,i[11.4 µM],i,i
C#CCOCCOCCOCCNc1nc(N2CCN(C(=O)CCCCCCCCCCNC(=O)[C@@H](CCSC)n3cc(CCO)nn3)CC2)nc(N2CCN(C(=O)CCCCCCCCCCNC(=O)[C@H](CCCN=C(N)N)n3cc(C[C@@H](C)CC)nn3)CC2)n1,50.1µM,i,i[2.33 µM],44.7µM,nt,nt
COc1ccc(OCC(O)CN2CCCC2)cc1 (stereo unspecified),?,i,nt,79µM,i,i
CCCc1nn(-c2ccccc2)c2c1C(c1cccs1)C(C#N)=C(N)O2 (stereo unspecified),40µM,i,?,?,i,i
Cc1cc(/C=C2\SC(N)=NC2=O)c(C)n1-c1ccccc1,i,i,?,i,i,50µM
CC(C)(C)c1ccc2c(c1)N(CC(=O)O)C(=O)CO2,i,i,i,i,i,i
O=C(C1CCN(Cc2ccccc2)CC1)N1CCN(C/C=C/c2ccccc2)CC1,?,?,14µM,?,?,i
O=C(C1CCOCC1)N1CCC2(CC1)NCCc1c2[nH]c2ccccc12,nt,nt,nt,nt,i,nt
SMILES,BAZ2B block,HP1b binding inh,G9a inh,JMJD2A Tudor inh,12-LOX inh,Sfp PPTase inh
O=C(Nc1cccc(Cl)c1)Nc1ncc(Cl)cc1Cl,nt,nt,nt,nt,i,nt
COc1ccc(/C=C/C(=O)NC(=S)Nc2ccc(S(=O)(=O)Nc3cc(OC)ncn3)cc2)cc1,i,i,39.8µM,i,?,i
COC(=O)[C@@]1(Cc2ccc(F)cc2)[C@H]2c3cc(C(=O)N(C)C)n(Cc4ccccc4)c3C[C@H]2CN1C(=O)c1ccccc1,?,i,?,?,i,i
COc1ccc(Nc2nc(N)nc(CN3CCc4ccccc4C3)n2)cc1,50.1µM,i,?,?,i,i
CCOC(=O)CC(NS(=O)(=O)c1ccc(OC)c(OC)c1)c1cccc([N+](=O)[O-])c1 (stereo unspecified),i,i,?,i,i,i
Cc1nn(C)c(C(=O)Nc2cccc(Nc3ccccc3)c2)c1[N+](=O)[O-],50µM,nt,45µM,nt,i,i
O=C(O)c1ccc(N2C(=O)/C(=C/C=C/c3ccccc3)SC2=S)cc1,?,i,44.7µM,?,i,i
C=CCNC(=S)Nc1ccc(Cl)cc1F,i,i,i,i,i,i
O=C1C=CC(=O)c2c(O)c(CO)c(CO)c(O)c21,nt,3.2µM,nt,2.2µM,?,nt
Cc1cccc(-n2c(-c3ccncc3)n[nH]c2=S)c1,i,i,1.26µM,28.2µM,?,79.4µM
O=C(NCCc1c[nH]c2ccccc12)NC12CC3CC(CC(C3)C1)C2,nt,nt,nt,nt,i,nt
CCCN(CC1CCOC1)S(=O)(=O)c1ccc(OC)c(Cl)c1 (stereo unspecified),nt,nt,nt,nt,i,nt
O=C(NNc1ccccc1)C(=O)NNS(=O)(=O)c1ccc(CCCl)cc1,?,i,44.7µM,i,?,i
O=C(Nc1ccccc1)N1CCc2nc(-c3ccc(Cl)cc3)nc(-c3ccccc3)c2C1,nt,nt,nt,nt,i,nt
O=C1C(=Cc2ccco2)C(=O)c2ccccc21,?,i,12.6µM,?,i,i
O=[N+]([O-])c1cc(C(F)(F)F)ccc1NCC1CCCO1 (stereo unspecified),i,i,i,?,i,i
Cc1ccc(Oc2cc(C#N)c(C#N)cc2Oc2ccc(C)c(C)c2)cc1C,nt,nt,nt,nt,i,nt
CCCN1C(=O)S/C(=C\c2ccc(N3CCOCC3)o2)C1=O,i,?,4µM,?,40µM,3.2µM
Cc1nc2ccc(Cl)cc2nc(C)/c1=N\O,i,i,28µM,i,i,i
O=C(CSc1ccc2nnc(-c3ccncc3)n2n1)Nc1nccs1,nt,i,50µM,i,i,i
Cn1c(=S)c2[nH]c(SCCC(C)(C)C)nc2n(C)c1=O,nt,i,nt,22µM,i,nt
CN1CCN(/N=C/c2nc(-c3cccc([N+](=O)[O-])c3)n3ccccc23)CC1,?,i,?,?,i,79µM
CCOc1ccccc1NC(=O)Cn1nc2n(c1=O)CCCC2,nt,nt,nt,nt,i,nt
CCCC(C)NS(=O)(=O)c1ccccc1 (stereo unspecified),i,i,i,i,i,i
COc1cccc(OC)c1C(=O)Oc1ccc2c(c1)O/C(=C\c1cccs1)C2=O,nt,nt,nt,nt,i,nt
O=C(O)CC1(CC(=O)N2CCC(Cc3ccccc3)CC2)CCCC1,nt,nt,nt,nt,i,nt
CC(C)N=c1scc(-c2ccco2)n1/N=C/c1ccc(O)c(O)c1,31.6µM,?,?,39.8µM,?,?
Cc1nnc2ccc(SCC(=O)Nc3ccccc3)nn12,nt,nt,nt,nt,i,nt

# Screens (PubChem)
